Experimental data taken from the supplement of paper PMC6555819.

Assays:
Experiment in all cases: PBM binding z-score (relative to random genomic background probes); higher = stronger binding; sequences stand for … in GC…GCGATTGACAGCGTAGAATGAAGG
[1] = test system: FXR:RXRa (NR concentration 270 nM, RXRa partner concentration 90 nM)
Method in brief: (§1)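 Random background probes are the reference for binding z-scores. These scores derive from regression-normalized fluorescence on custom Agilent 4×180K protein-binding microarrays incubated 1 h with ligand-free nuclear receptor dimers. Binding was detected with antibodies against each partner (one per run).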

[2] = test system: LXRa:RXRa (NR concentration 270 nM, RXRa partner concentration 90 nM)
Method in brief: as §1

[3] = test system: LXRa homodimer (NR concentration 270 nM)
Method in brief: as §1

[4] = test system: LXRb:RXRa (NR concentration 270 nM, RXRa partner concentration 90 nM)
Method in brief: as §1

[5] = test system: LXRb homodimer (NR concentration 270 nM)
Method in brief: as §1

[6] = test system: PPARa:RXRa (NR concentration 270 nM, RXRa partner concentration 90 nM)
Method in brief: as §1

[7] = test system: PPARg:RXRa (NR concentration 180 nM, RXRa partner concentration 90 nM)
Method in brief: as §1

[8] = test system: PPARg:RXRa 270nM:90nM, anti-RXR (NR concentration 270 nM, RXRa partner concentration 90 nM)
Method in brief: as §1

[9] = test system: PPARg:RXRa 30nM:10nM, anti-RXR (NR concentration 30 nM, RXRa partner concentration 10 nM)
Method in brief: as §1

[10] = test system: PPARg:RXRa 90nM:30nM, anti-RXR (NR concentration 90 nM, RXRa partner concentration 30 nM)
Method in brief: as §1

[11] = test system: PPARg:RXRa DBDmut IVT, anti-RXR (DBD mutation: RXRa K156A/R161A, NR concentration 270 nM, RXRa partner concentration 90 nM)
Method in brief: as §1

[12] = test system: PPARg:RXRa IVT, anti-PPARg (NR concentration 270 nM, RXRa partner concentration 90 nM)
Method in brief: as §1

[13] = test system: PPARg DBDmut:RXRa IVT, anti-PPARg (DBD mutation: PPARg1 K132A/R137A, NR concentration 270 nM, RXRa partner concentration 90 nM)
Method in brief: as §1

[14] = test system: PPARg DBDmut IVT, anti-PPARg (DBD mutation: PPARg1 K132A/R137A, NR concentration 270 nM)
Method in brief: as §1

[15] = test system: PPARg homodimer (NR concentration 180 nM)
Method in brief: as §1

[16] = test system: PXR:RXRa (NR concentration 270 nM, RXRa partner concentration 90 nM)
Method in brief: as §1

[17] = test system: PXR homodimer (NR concentration 270 nM)
Method in brief: as §1

[18] = test system: RARa:RXR (NR concentration 270 nM, RXRa partner concentration 90 nM)
Method in brief: as §1

[19] = test system: RARa homodimer (NR concentration 270 nM)
Method in brief: as §1

[20] = test system: RARb:RXRa (NR concentration 270 nM, RXRa partner concentration 90 nM)
Method in brief: as §1

| Sequence | PBM binding z-score [1] | PBM binding z-score [2] | PBM binding z-score [3] | PBM binding z-score [4] | PBM binding z-score [5] | PBM binding z-score [6] | PBM binding z-score [7] | PBM binding z-score [8] | PBM binding z-score [9] | PBM binding z-score [10] | PBM binding z-score [11] | PBM binding z-score [12] | PBM binding z-score [13] | PBM binding z-score [14] | PBM binding z-score [15] | PBM binding z-score [16] | PBM binding z-score [17] | PBM binding z-score [18] | PBM binding z-score [19] | PBM binding z-score [20] |
| --- | --- | --- | --- | --- | --- | --- | --- | --- | --- | --- | --- | --- | --- | --- | --- | --- | --- | --- | --- | --- |
| TCTCGGAGGACACGAAGGTAAGAGCTTTCCAGAG | 0.0947 | -0.361 | -0.534 | -0.695 | -1.37 | -0.0207 | -0.0725 | 0.91 | 2.21 | 1.39 | 1.18 | -0.283 | -1.16 | -1.1 | -1.58 | -0.316 | -1.01 | -0.153 | -0.725 | 1.25 |
| ACAATGAGGTTAAGATCAGGGAAACAGAATACAT | 2.2 | 2.23 | 0.0608 | 1.85 | 0.674 | 3.04 | 2.06 | 1.68 | 0.802 | 1.24 | 1.93 | 1.78 | 1.53 | 1.8 | 1 | 1.35 | 0.672 | 1.97 | 1.24 | 1.95 |
| CCTAGTTGGTCAGGAGGACACACACCGGATATGA | 0.321 | 0.0708 | 0.61 | 0.0444 | 0.0185 | 0.000867 | 1.08 | 0.072 | -0.0757 | -0.0104 | 0.664 | 1.14 | -0.182 | 0.142 | 0.859 | -0.126 | 0.473 | 0.228 | 1.7 | 1.4 |
| CGTCAAAGTTCAAGATAACGTAACAGAAAGCAGC | 6.13 | 5.32 | 2.94 | 3.5 | 1.64 | 4.45 | 4.44 | 4.96 | 2.17 | 3.75 | 0.612 | 1.57 | 1.5 | 1.52 | 3.29 | 4.2 | 3.04 | 3.35 | 2.34 | 4.9 |
| TCTCGGAGGACACTAAGGTCAGAGCTTTCCAGAG | 1.87 | 1.63 | 0.625 | 1.5 | -0.615 | 2.32 | 0.459 | 1.84 | 2.1 | 1.81 | 1.61 | 1.22 | -0.543 | -1.32 | 1.72 | 3.24 | 6.61 | 2.71 | -0.0898 | 3.32 |
| CCTACTGGGACAAAAAGGTCATTGATGCCGATAA | 3.77 | 4.52 | 4.09 | 4.16 | 0.878 | 4.96 | 3.4 | 4.19 | 2.01 | 3.72 | 4 | 4.26 | 0.444 | -0.273 | 3.86 | 4.85 | 4.14 | 5.36 | 1.97 | 3.94 |
| AGAATGAGGTTGTTAAGATCAGGGAATTGCGGTC | 0.00995 | 0.0148 | -0.0695 | -0.0376 | -0.0779 | 0.298 | 0.171 | 0.206 | -0.197 | -0.0831 | 0.255 | -0.103 | -0.954 | -0.016 | 0.112 | 0.362 | 0.179 | 0.0989 | -0.0651 | 0.173 |
| TCTATTAGTTGAAGGGCAACCGACGAGTCCGTTT | 0.607 | 1.21 | 0.32 | 0.682 | 0.453 | 0.751 | 0.154 | 2.11 | 3.61 | 2.69 | 2.35 | 0.776 | 1.09 | 0.986 | 1.26 | 1 | 1.32 | 0.605 | 0.801 | 1.61 |
| GCTTGTAGATCAAGGTTAAAAAAGACTAAGCTAA | 0.221 | 1.35 | -0.113 | 0.828 | -0.501 | 1.84 | 1.19 | 2.38 | 0.522 | 1.79 | 1.05 | 1.23 | 0.281 | 0.272 | 0.282 | 0.574 | -0.0589 | 1.15 | 0.0785 | 0.688 |
| CCGACTGTGGCATAAGGTTACCATAAGCCAGCCC | 0.578 | 2.4 | 0.142 | 1.07 | -0.834 | 1.36 | 0.99 | 1.57 | -0.0445 | 0.844 | 1.12 | 0.305 | -0.617 | -0.541 | 0.621 | 0.365 | 0.018 | 0.961 | 0.166 | 0.964 |
| CCTTACGGGTCACTCCAGATTATAGCATCGGAGT | 4.83 | 4.8 | -0.0778 | 2.91 | 0.399 | 4.41 | 3.39 | 3.43 | 0.931 | 2.35 | 2.52 | 3.47 | 0.108 | 0.192 | 1.74 | 2.59 | 0.423 | 2.96 | 0.564 | 3.75 |
| CCTGCTAGGTCATGGTCAGCTACTCTACAGTATG | 3.3 | 2.34 | 0.256 | 1.42 | -0.441 | 3.16 | 2.56 | 2.72 | 0.637 | 1.67 | 4.23 | 3.88 | 0.29 | 0.349 | 1.41 | 0.866 | -0.32 | 2.09 | -0.0662 | 4.04 |
| ATCTGTAGGTAACCAAGTTCAGTGAATGCCGAAC | 0.276 | 0.775 | 0.477 | 0.549 | 0.153 | 1.05 | 0.635 | 0.922 | 0.0596 | 0.358 | 2.89 | 2.55 | -0.123 | 0.924 | 0.414 | 2.03 | 1.73 | 0.813 | 0.332 | 1.08 |
| ATCGAAAGCTCGAAGGTGAGTATACCCACCCGAA | -0.601 | -0.626 | -0.677 | -0.458 | -0.832 | -0.531 | 0.476 | -0.226 | -0.209 | -0.372 | -0.94 | -0.157 | 0.15 | -0.14 | -1.31 | -0.547 | -0.343 | -0.558 | -0.499 | 0.055 |
